{
  "source": "PubChem BioAssay (EPA / NIEHS)",
  "note": "Inconclusive results are not listed. Activity calls are given as the source filed them. The calls were made as follows: active = hit-call score of the fitted dose curve at least 0.9, where 1 is the maximum; inconclusive = response in the unintended direction; inactive = score below 0.9.",
  "data": [
    {"molecular_target": "Cellular tumor antigen p53 (Homo sapiens) (UniProt P04637)", "sequence (P04637 whole entry, looked up)": "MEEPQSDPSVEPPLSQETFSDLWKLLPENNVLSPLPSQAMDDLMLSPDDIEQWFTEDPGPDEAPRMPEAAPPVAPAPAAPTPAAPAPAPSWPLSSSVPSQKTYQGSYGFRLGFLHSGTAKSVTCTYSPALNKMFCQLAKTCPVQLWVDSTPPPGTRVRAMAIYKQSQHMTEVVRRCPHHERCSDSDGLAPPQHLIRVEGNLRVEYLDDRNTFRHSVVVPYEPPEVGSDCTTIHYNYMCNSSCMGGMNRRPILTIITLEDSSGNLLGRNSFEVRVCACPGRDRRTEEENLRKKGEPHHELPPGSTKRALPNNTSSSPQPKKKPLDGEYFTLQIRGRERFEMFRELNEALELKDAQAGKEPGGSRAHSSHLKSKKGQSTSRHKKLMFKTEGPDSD", "test": "TOX21_p53_BLA_p3_ratio: Tox21 HCT-116 p53 Agonism Beta-lactamase Assay, Ratio, Phase 3 (AID 2283596)", "method_in_brief": "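HCT116 p53-bla cells (4000/well) given compound in DMSO (217-fold dilution) after 5 h, incubated 16 h at 37C. CCF4-AM substrate 2 h at room temperature; 460/530 nm emission ratio, gain fitted against DMSO.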", "values": [
      {"smiles": "CCCCN(CCCC)C(=O)N(CCCC)CCCC", "outcome": "inactive"},
      {"smiles": "C=CCOC(=O)CCCCCC", "outcome": "inactive"},
      {"smiles": "CCC1(c2ccccc2)C(=O)NCNC1=O", "outcome": "inactive"},
      {"smiles": "CCCCC1CCC(O)CC1", "note": "(stereo unspecified)", "outcome": "inactive"},
      {"smiles": "CC1=NN(c2ccc(S(=O)(=O)O)cc2)C(=O)C1", "outcome": "inactive"},
      {"smiles": "CCCCC(CC)C(=O)OC(C)C", "note": "(stereo unspecified)", "outcome": "inactive"},
      {"smiles": "O=C(O)CNc1ccccc1", "outcome": "inactive"},
      {"smiles": "CC(C)c1ccccc1O", "outcome": "inactive"},
      {"smiles": "CN1CCOCC1", "outcome": "inactive"},
      {"smiles": "CC(C)(C)c1ccc(C(=O)O)cc1", "outcome": "inactive"},
      {"smiles": "CCOC(=O)C1OC1c1ccccc1", "note": "(stereo unspecified)", "outcome": "inactive"},
      {"smiles": "COC(C)(C)CC(C)=O", "outcome": "inactive"},
      {"smiles": "Cc1c(C2(c3cc(Br)c(O)c(Br)c3C)OS(=O)(=O)c3ccccc32)cc(Br)c(O)c1Br", "outcome": "inactive"},
      {"smiles": "CCCC(C)C(O)CC", "note": "(stereo unspecified)", "outcome": "inactive"},
      {"smiles": "CCOC(=O)[C@@H](C)Oc1ccc(Oc2nc3ccc(Cl)cc3o2)cc1", "outcome": "inactive"},
      {"smiles": "C[C@@H]1CCN(C(=O)[C@H](CCCN=C(N)N)NS(=O)(=O)c2cccc3c2NC[C@H](C)C3)[C@@H](C(=O)O)C1", "outcome": "inactive"},
      {"smiles": "C=C(C)C(=O)OCCOCCOCCOCCOC(=O)C(=C)C", "outcome": "inactive"},
      {"smiles": "Cc1ccc(OC(=O)c2ccccc2O)cc1", "outcome": "inactive"},
      {"smiles": "C=COCCOCCOC=C", "outcome": "inactive"},
      {"smiles": "CC(=O)CC(=O)Nc1ccc(C)cc1C", "outcome": "inactive"},
      {"smiles": "Cc1cc(S(=O)(=O)O)ccc1N=Nc1c(O)ccc2ccccc12", "outcome": "inactive"},
      {"smiles": "O=CCc1ccccc1", "outcome": "inactive"},
      {"smiles": "COc1ccc(N)c([N+](=O)[O-])c1", "outcome": "inactive"},
      {"smiles": "CC(=O)NCCO", "outcome": "inactive"},
      {"smiles": "CCCCCCCCCCCCCCN(CCO)CCO", "outcome": "inactive"},
      {"smiles": "CC1(C)O[C@@H]2[C@@H](CO[C@@]3(COS(N)(=O)=O)OC(C)(C)O[C@@H]23)O1", "outcome": "inactive"},
      {"smiles": "O=C(O)c1cccnc1C(=O)O", "outcome": "inactive"},
      {"smiles": "Cc1ccc(-c2ccccc2)cc1", "outcome": "inactive"},
      {"smiles": "CC(=O)O[C@@H]1CC2CCC1(C)C2(C)C", "note": "(stereo partly specified)", "outcome": "inactive"},
      {"smiles": "CCCCSCCCC", "outcome": "inactive"},
      {"smiles": "FC(F)(F)COCC(F)(F)F", "outcome": "inactive"},
      {"smiles": "CCCC(=O)C(CC)Sc1ccoc1C", "note": "(stereo unspecified)", "outcome": "inactive"},
      {"smiles": "CCCCCCCCN1CCCC1=O", "outcome": "inactive"},
      {"smiles": "N#Cc1cscn1", "outcome": "inactive"},
      {"smiles": "CC(CN=Cc1ccccc1O)N=Cc1ccccc1O", "note": "(stereo unspecified)", "outcome": "inactive"},
      {"smiles": "C=C(C)C(=O)OCCOCCOCCOC(=O)C(=C)C", "outcome": "inactive"},
      {"smiles": "CC(=O)O[C@H]1C[C@@H]2CC[C@@]1(C)C2(C)C", "outcome": "inactive"},
      {"smiles": "Cc1c(Cl)cccc1[N+](=O)[O-]", "outcome": "inactive"},
      {"smiles": "NCC1CCCC(CN)C1", "note": "(stereo unspecified)", "outcome": "inactive"}
    ]},
    {"system": "not listed separately", "test": "TOX21_p53_BLA_p4_viability: Viability Assessment in the Tox21 HCT-116 p53 Agonism Beta-lactamase Assay, Phase 4 (AID 2283597);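 also: hits lower the luminescence signal meaning cytotoxicity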", "method_in_brief": "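Luminescent ATP readout (CellTiter-Glo, 30 min, room temperature) in the same wells as the p53 bla ratio. HCT116 cells were treated for 16 h at 37C with DMSO-dissolved compounds.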", "values": [
      {"smiles": "C=CCOC(=O)CCCCCC", "outcome": "inactive"},
      {"smiles": "CCC1(c2ccccc2)C(=O)NCNC1=O", "outcome": "inactive"},
      {"smiles": "CC(C)c1ccccc1O", "outcome": "inactive"},
      {"smiles": "Cc1c(C2(c3cc(Br)c(O)c(Br)c3C)OS(=O)(=O)c3ccccc32)cc(Br)c(O)c1Br", "AC50": "28.4 µM (active)"},
      {"smiles": "CCCC(C)C(O)CC", "note": "(stereo unspecified)", "outcome": "inactive"},
      {"smiles": "C=C(C)C(=O)OCCOCCOCCOCCOC(=O)C(=C)C", "outcome": "inactive"},
      {"smiles": "C=COCCOCCOC=C", "outcome": "inactive"},
      {"smiles": "CC(=O)CC(=O)Nc1ccc(C)cc1C", "outcome": "inactive"},
      {"smiles": "Cc1cc(S(=O)(=O)O)ccc1N=Nc1c(O)ccc2ccccc12", "outcome": "inactive"},
      {"smiles": "O=CCc1ccccc1", "outcome": "inactive"},
      {"smiles": "CC(=O)NCCO", "outcome": "inactive"},
      {"smiles": "CCCCCCCCCCCCCCN(CCO)CCO", "outcome": "inactive"},
      {"smiles": "CC1(C)O[C@@H]2[C@@H](CO[C@@]3(COS(N)(=O)=O)OC(C)(C)O[C@@H]23)O1", "outcome": "inactive"},
      {"smiles": "CCCC(=O)C(CC)Sc1ccoc1C", "note": "(stereo unspecified)", "outcome": "inactive"},
      {"smiles": "N#Cc1cscn1", "outcome": "inactive"}
    ]},
    {"molecular_target": "Cellular tumor antigen p53 (Homo sapiens) (UniProt P04637)", "test": "TOX21_p53_BLA_p5_ratio: Tox21 HCT-116 p53 Agonism Beta-lactamase Assay, Ratio, Phase 5 (AID 2283599)", "method_in_brief": "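Beta-lactamase reporter ratio (blue 460 nm over green 530 nm, 405 nm excitation) after 2 h CCF4-AM loading, in HCT-116 cells exposed 16 h at 37 C to compounds pinned at 217-fold dilution. Increases relative to DMSO baseline scored.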", "values": [
      {"smiles": "CCCCN(CCCC)C(=O)N(CCCC)CCCC", "outcome": "inactive"},
      {"smiles": "CCCCC1CCC(O)CC1", "note": "(stereo unspecified)", "AC50": "83.6 µM (active)"},
      {"smiles": "CC1=NN(c2ccc(S(=O)(=O)O)cc2)C(=O)C1", "outcome": "inactive"},
      {"smiles": "CCCCC(CC)C(=O)OC(C)C", "note": "(stereo unspecified)", "outcome": "inactive"},
      {"smiles": "O=C(O)CNc1ccccc1", "outcome": "inactive"},
      {"smiles": "CN1CCOCC1", "outcome": "inactive"},
      {"smiles": "CC(C)(C)c1ccc(C(=O)O)cc1", "outcome": "inactive"},
      {"smiles": "CCOC(=O)C1OC1c1ccccc1", "note": "(stereo unspecified)", "outcome": "inactive"},
      {"smiles": "COC(C)(C)CC(C)=O", "outcome": "inactive"},
      {"smiles": "CCOC(=O)[C@@H](C)Oc1ccc(Oc2nc3ccc(Cl)cc3o2)cc1", "outcome": "inactive"},
      {"smiles": "C[C@@H]1CCN(C(=O)[C@H](CCCN=C(N)N)NS(=O)(=O)c2cccc3c2NC[C@H](C)C3)[C@@H](C(=O)O)C1", "outcome": "inactive"},
      {"smiles": "Cc1ccc(OC(=O)c2ccccc2O)cc1", "outcome": "inactive"},
      {"smiles": "COc1ccc(N)c([N+](=O)[O-])c1", "outcome": "inactive"},
      {"smiles": "O=C(O)c1cccnc1C(=O)O", "outcome": "inactive"},
      {"smiles": "Cc1ccc(-c2ccccc2)cc1", "outcome": "inactive"},
      {"smiles": "CC(=O)O[C@@H]1CC2CCC1(C)C2(C)C", "note": "(stereo partly specified)", "outcome": "inactive"},
      {"smiles": "CCCCSCCCC", "outcome": "inactive"},
      {"smiles": "FC(F)(F)COCC(F)(F)F", "outcome": "inactive"},
      {"smiles": "CCCCCCCCN1CCCC1=O", "outcome": "inactive"},
      {"smiles": "CC(CN=Cc1ccccc1O)N=Cc1ccccc1O", "note": "(stereo unspecified)", "outcome": "inactive"},
      {"smiles": "C=C(C)C(=O)OCCOCCOCCOC(=O)C(=C)C", "outcome": "inactive"},
      {"smiles": "CC(=O)O[C@H]1C[C@@H]2CC[C@@]1(C)C2(C)C", "outcome": "inactive"},
      {"smiles": "Cc1c(Cl)cccc1[N+](=O)[O-]", "outcome": "inactive"},
      {"smiles": "NCC1CCCC(CN)C1", "note": "(stereo unspecified)", "outcome": "inactive"}
    ]},
    {"system": "not listed separately", "test": "TOX21_p53_BLA_p5_viability: Viability Assessment in the Tox21 HCT-116 p53 Agonism Beta-lactamase Assay, Phase 5 (AID 2283600)", "method_in_brief": "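Seeded cells (4000/well) settle 5 h before compound addition. Plates then incubate 16 h at 37C, receive FRET substrate for 2 h, and finally CellTiter-Glo, with luminescence measured after a 30 min room-temperature incubation.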", "values": [
      {"smiles": "CCCCN(CCCC)C(=O)N(CCCC)CCCC", "outcome": "inactive"},
      {"smiles": "CCC1(c2ccccc2)C(=O)NCNC1=O", "outcome": "inactive"},
      {"smiles": "CCCCC1CCC(O)CC1", "note": "(stereo unspecified)", "outcome": "inactive"},
      {"smiles": "CC1=NN(c2ccc(S(=O)(=O)O)cc2)C(=O)C1", "outcome": "inactive"},
      {"smiles": "CCCCC(CC)C(=O)OC(C)C", "note": "(stereo unspecified)", "outcome": "inactive"},
      {"smiles": "O=C(O)CNc1ccccc1", "outcome": "inactive"},
      {"smiles": "CC(C)c1ccccc1O", "outcome": "inactive"},
      {"smiles": "CN1CCOCC1", "outcome": "inactive"},
      {"smiles": "CC(C)(C)c1ccc(C(=O)O)cc1", "outcome": "inactive"},
      {"smiles": "CCOC(=O)C1OC1c1ccccc1", "note": "(stereo unspecified)", "outcome": "inactive"},
      {"smiles": "Cc1c(C2(c3cc(Br)c(O)c(Br)c3C)OS(=O)(=O)c3ccccc32)cc(Br)c(O)c1Br", "outcome": "inactive"},
      {"smiles": "C[C@@H]1CCN(C(=O)[C@H](CCCN=C(N)N)NS(=O)(=O)c2cccc3c2NC[C@H](C)C3)[C@@H](C(=O)O)C1", "outcome": "inactive"},
      {"smiles": "C=C(C)C(=O)OCCOCCOCCOCCOC(=O)C(=C)C", "outcome": "inactive"},
      {"smiles": "Cc1ccc(OC(=O)c2ccccc2O)cc1", "outcome": "inactive"},
      {"smiles": "CC(=O)CC(=O)Nc1ccc(C)cc1C", "outcome": "inactive"},
      {"smiles": "Cc1cc(S(=O)(=O)O)ccc1N=Nc1c(O)ccc2ccccc12", "outcome": "inactive"},
      {"smiles": "O=CCc1ccccc1", "outcome": "inactive"},
      {"smiles": "COc1ccc(N)c([N+](=O)[O-])c1", "outcome": "inactive"},
      {"smiles": "CC(=O)NCCO", "outcome": "inactive"},
      {"smiles": "CCCCCCCCCCCCCCN(CCO)CCO", "outcome": "inactive"},
      {"smiles": "CC1(C)O[C@@H]2[C@@H](CO[C@@]3(COS(N)(=O)=O)OC(C)(C)O[C@@H]23)O1", "outcome": "inactive"},
      {"smiles": "O=C(O)c1cccnc1C(=O)O", "outcome": "inactive"},
      {"smiles": "Cc1ccc(-c2ccccc2)cc1", "outcome": "inactive"},
      {"smiles": "CC(=O)O[C@@H]1CC2CCC1(C)C2(C)C", "note": "(stereo partly specified)", "outcome": "inactive"},
      {"smiles": "CCCCSCCCC", "outcome": "inactive"},
      {"smiles": "FC(F)(F)COCC(F)(F)F", "outcome": "inactive"},
      {"smiles": "CCCC(=O)C(CC)Sc1ccoc1C", "note": "(stereo unspecified)", "outcome": "inactive"},
      {"smiles": "CCCCCCCCN1CCCC1=O", "outcome": "inactive"},
      {"smiles": "N#Cc1cscn1", "outcome": "inactive"},
      {"smiles": "C=C(C)C(=O)OCCOCCOCCOC(=O)C(=C)C", "outcome": "inactive"},
      {"smiles": "CC(=O)O[C@H]1C[C@@H]2CC[C@@]1(C)C2(C)C", "outcome": "inactive"},
      {"smiles": "Cc1c(Cl)cccc1[N+](=O)[O-]", "outcome": "inactive"},
      {"smiles": "NCC1CCCC(CN)C1", "note": "(stereo unspecified)", "outcome": "inactive"}
    ]}
  ]
}
